116 compounds from PubChem BioAssay AID624300 (Southern Research Specialized Biocontainment Screening …, 2012) can be followed below.

Screen size: about 2,400 compounds; about 360 (15%) were called active.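 Rule for the calls: active = viability falls under 70% at one or more tested concentrations, taken as toxicity; inactive = viability stays over 70% at every dose.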 A selection follows. Entries that show only a call come without a potency. Potency and affinity values are given separately.

This assay is described as follows: viability loss in HeLa cells – cytotoxicity control for MgcRacGAP inhibitor project, dose response (AID 624300). The following applies: CellTiter-Glo luminescence, 24 h; series mostly up to 100 µM.
Regarding `CCOc1cc(/C=N/NC(=O)c2ccc(NC(=O)C3CC3)cc2)ccc1O`, the call was inactive. To `O=C(CCN1CCCCCC1)Nc1ccc2c(c1)OCCO2` belongs “inactive”; to `C/C(CC(=O)Nc1ccc(N(C)C)cc1)=N\NC(=O)c1ccc([N+](=O)[O-])cc1`, “inactive”. In the case of `O=C(Nc1ccc(O)cc1)c1cccc(Oc2ccc([N+](=O)[O-])cc2)c1` it was “inactive”. Regarding `O=C(CNC(=O)c1ccco1)N/N=C/c1ccc(O)cc1O`, the call was inactive. Take `Cc1ccc(OC(=S)Nc2ccc(O)cc2)cc1`: the result was inactive.

Consider `COc1cc(/C=N/Nc2nc(C)cc(=O)[nH]2)ccc1O`, for which the call was inactive.

For the compound `Cc1ccsc1/C=N/Nc1nc2ccccc2[nH]1`, the compound was classed as inactive.

For `COc1cc(/C=N/NC(=O)c2cc3ccccc3[nH]2)ccc1O`, the result was inactive. `COc1ccc(/C=N/Nc2nc3ccccc3s2)cc1O`: the compound was called inactive. In the case of `CCC(=Nc1ccc(N)cc1)C1=C(O)C(C(=O)OC)C(C)(C)CC1=O` (stereo unspecified), the outcome was inactive. In the case of `COc1ccc(OC)c(CN2CCN(Cc3ccc(OC)c(OC)c3OC)CC2)c1` it was “inactive”; in that of `CC1CC(C)(C)N(C(=O)CN2CCN(C)CC2)c2ccccc21` (stereo unspecified), “inactive”. To `COc1ccccc1-n1c(=O)c2c3c(sc2n2c(=S)[nH]nc12)CCC3` belongs “inactive”. To `Oc1ccc(/C=N/Nc2ncnc3c2ncn3Cc2ccccc2)cc1O` belongs “inactive”.

Take `O=[N+]([O-])c1cccc(CN2CCN(c3cccc4[nH]ccc34)CC2)c1`: the call was inactive. In the case of `COc1ccccc1/C=C(/C(=O)OCC(=O)Nc1ccc(N(C)C)cc1)c1ccccc1`, the compound was classed as inactive. To `COc1ccc(S(=O)(=O)N2CCC(N3CCN(c4ccccc4OC)CC3)CC2)cc1` belongs “inactive”. To `Cc1cccc(CN2CCN(Cc3ccco3)CC2)c1` belongs “inactive”; to `COc1ccc(NCc2cc3ccccc3[nH]c2=O)cc1`, “inactive”. In the case of `Nc1[nH]c2cc([N+](=O)[O-])ccc2c1-c1ccccn1` it was “inactive”; in that of `CN(C)c1ccc(NC(=O)COC(=O)CNC(=O)c2cccs2)cc1`, “inactive”. Regarding `Cc1cc(OCCCN2CCN(Cc3ccccc3)CC2)ccc1[N+](=O)[O-]`, the call was inactive. To `Cc1c(N=C2NC(=O)/C(=C/c3ccc(O)cc3)S2)c(=O)n(-c2ccccc2)n1C` belongs “inactive”; to `O=C(CSc1ccc2ccccc2n1)N/N=C/c1ccc(O)cc1`, “inactive”; to `O=C(CCN1CCN(C(c2ccccc2)c2ccccc2)CC1)N/N=C/c1ccc(O)cc1`, “inactive”. To `CCCOC(=O)c1ccc(O)c(OC)c1` belongs “inactive”; to `COc1ccc(NC(C)c2cc(Cl)ccc2O)cc1` (stereo unspecified), “inactive”; to `O=C(C1CCN(Cc2cc(Cl)ccc2O)CC1)N1CCN(Cc2ccccc2)CC1`, “inactive”. To `COc1ccc(/C=C2\C(=O)NC(=O)c3ccccc32)cc1OC` belongs “inactive”; to `COc1cccc(CNc2ccc(N3CCC(C)CC3)cc2)c1OC`, “inactive”; to `COc1cc(/C=N/NC(=O)/C(=C\c2ccc3c(c2)OCO3)NC(=O)c2ccccc2)ccc1O`, “inactive”. For the compound `COc1ccc(C(=O)N/N=C/c2ccc(N3CCOCC3)s2)cc1OC`, the outcome was inactive. To `COc1cc(/C=N/NC(=O)C(=O)NCC2CCCO2)ccc1O` (stereo unspecified) belongs “inactive”; to `Cc1cc(C)c(S(=O)(=O)Nc2ccc(O)cc2)c(C)c1`, “inactive”.

As for `O=C(Nc1ccccn1)c1ccc2ccccc2c1O`, the result was inactive. With `COc1ccc(NC(=S)Nc2cccc3ccccc23)cc1OC`, the compound was classed as inactive. Turning to `O=C(Nc1ccc(O)cc1)c1ccc(C(=O)c2ccccc2)o1`, the compound was called inactive. For `COc1ccc(CCNc2nc(=S)[nH]c3cc(OC)c(OC)cc23)cc1OC`, the compound was called inactive. To `CCCCNc1nc(=S)[nH]c2cc(OC)c(OC)cc12` belongs “inactive”; to `CC(=O)CC(=O)Nc1ccc(Nc2ccccc2)cc1`, “inactive”; to `COCCCn1c(=S)[nH]c2sc3c(c2c1=O)CCCC3`, “inactive”. In the case of `Cc1cc(OCCCCCN2CCCC2)ccc1Cl` it was “inactive”; in that of `CCOc1ccc(OCCOCCN2CCCC2)cc1`, “inactive”; in that of `CN(C)CCCn1c(SCc2ccc(Cl)cc2)nnc1-c1ccncc1`, “inactive”.

On to `N#CCCN1CCN(CCC#N)c2ccccc21`, for which the call was inactive. To `C/C(CC(=O)Nc1ccc(N(C)C)cc1)=N\NC(=O)c1ccc(F)cc1` belongs “inactive”.

As to `Cn1cccc1/C=C1\SC(=Nc2ccc(O)cc2)NC1=O`, the compound was called inactive. Take `O=C(c1ccccc1F)N1CCN(Cc2ccc3c(c2)OCO3)CC1`: the outcome was inactive. In the case of `Cc1ccccc1CN1CCN(C(=O)c2cccc3ccccc23)CC1` it was “inactive”. To `Cc1[nH]c2ccccc2c1/C=N\NC(=O)CNc1ccc2c(c1)OCO2` belongs “inactive”.

With `COc1ccccc1N=NNc1ccccc1OC`, the compound was called inactive.

On to `c1ccc(CN2CCN(CCOCCOc3ccc4c(c3)CCC4)CC2)cc1`, for which the outcome was inactive.

Consider `COCCNCCOCCOc1ccc(Cl)c(C)c1`, for which the compound was classed as inactive. In the case of `Cc1cc(C)c(C)c(OCCNCc2ccccc2)c1` it was “inactive”; in that of `COCCCNCCCCOc1c(Cl)cc(C)cc1Br`, “inactive”.

Turning to `CC(=O)Nc1ccc(Oc2nc(-c3ccccn3)nc3ccccc23)cc1`, the outcome was inactive.

On to `Cc1ccc(CCC(=O)Nc2ccc(N(C)C)cc2)o1`, for which the compound was called inactive.

In the case of `Cc1cc(C(=O)NNC(=O)/C=C/c2ccco2)c(C)o1`, the result was inactive. Take `COc1cc(/C=C/C(=O)OCC(=O)NCC2CCCCC2)ccc1O`: the result was inactive. `COc1ccc(/C=N/Nc2nc(N3CCCC3)nc(N3CCCC3)n2)cc1O`: the compound was classed as inactive. For `S=C(c1ccccc1)N1CCN(c2ccccc2)CC1`, the outcome was inactive.

For `C=CCn1c(SCC(C)=O)nnc1-c1cc(-c2ccccc2)sc1N`, the compound was classed as inactive. As for `CCOC(=O)c1oc2cc(O)cc(C)c2c1C`, the result was inactive. In the case of `CCn1c(=S)[nH]c2sc3c(c2c1=O)CCCC3` it was “inactive”; in that of `COc1ccc(NCc2cccnc2)cc1`, “inactive”; in that of `CC(=O)Nc1cccc2cc(O)ccc12`, “inactive”. To `Cc1cc(Oc2ccc(-c3ccccc3)cc2)n2ncnc2n1` belongs “inactive”. On to `CC(=O)c1ccc(NC(=S)Nc2ccc3[nH]c(=O)[nH]c3c2)cc1`, for which the call was inactive. In the case of `COc1cc(C=NNC(=O)c2ccccc2-n2cccc2)ccc1O` it was “inactive”. To `Cc1c(Cl)cccc1Nc1n[nH]c(=S)s1` belongs “inactive”; to `Cc1ccc[n+](CC(=O)Nc2ccc(N(C)C)cc2)c1`, “inactive”.

Turning to `CC1(C)CC(NC(=O)N2c3ccccc3Sc3ccccc32)CC(C)(C)N1`, the compound was called inactive. In the case of `COc1ccc2nc(/N=C(\N)NC(=O)N3c4ccccc4Sc4ccccc43)nc(C)c2c1` it was “inactive”; in that of `CCOC(=O)C1=C(C)Nc2ccccc2S1`, “inactive”; in that of `O=C(NC1CCN(C(=O)N2c3ccccc3Sc3ccccc32)CC1)c1ccccc1F`, “inactive”. In the case of `Cc1ccc2nc(/N=C(\N)NC(=O)N3c4ccccc4Sc4ccccc43)nc(C)c2c1` it was “inactive”. In the case of `Cc1cc2nc(/N=C(\N)NC(=O)N3c4ccccc4Sc4ccccc43)nc(C)c2cc1C` it was “inactive”; in that of `Cc1nc(/N=C(\N)NC(=O)N2c3ccccc3Sc3ccccc32)nc2ccccc12`, “inactive”; in that of `Cc1ccc2c(C)nc(/N=C(\N)NC(=O)N3c4ccccc4Sc4ccccc43)nc2c1`, “inactive”.

On to `CN(CC(=O)NCc1ccccc1)Cc1cccc(F)c1`, for which the compound was classed as inactive. As to `O=C(CSc1nnc(C2CC2)n1C1CC1)N1CCN(c2ccc(O)cc2)CC1`, the outcome was inactive. To `CC1(C)OC(=O)C(=NNc2ccc(O)cc2)C(=O)O1` belongs “inactive”; to `Cc1cc(-c2cc(C)c(N)cc2C)c(C)cc1N`, “inactive”; to `CC(=O)C[C@H]1c2cc(F)ccc2S(=O)(=O)N1c1ccc(N(C)C)cc1`, “inactive”. To `COc1cc(OC)c(OC)cc1CN1CCN(Cc2ccc(SC)cc2)CC1` belongs “inactive”; to `CN1CC(=O)N(CC(=O)Nc2ccc(N(C)C)cc2)c2ccccc2C1=O`, “inactive”. Take `Cc1ccccc1-c1ccc(Nc2ccc(N3CCOCC3)cc2)nn1`: the compound was called inactive. Regarding `CC1CCCC(N2CCN(C(=O)c3ccc([N+](=O)[O-])cc3)CC2)C1` (stereo unspecified), the compound was classed as inactive. To `COCCCNc1nc(=S)[nH]c2cc(OC)c(OC)cc12` belongs “inactive”; to `OCCCCNc1cccc2ccccc12`, “inactive”.

`COCCNCc1nc2sc(C)c(-c3ccccc3)c2c(=O)[nH]1`: the call was inactive. For `COc1ccc(N2CCN(CC(=O)Nc3cccc(S(=O)(=O)N4CCOCC4)c3)CC2)cc1`, the compound was classed as inactive. To `CCOc1cc(/C=N/NC(=O)CSc2cccc3cccnc23)ccc1O` belongs “inactive”. To `Cc1cc(-c2ccccc2)nc2c(Br)c(=O)[nH]n12` belongs “inactive”. In the case of `COc1cc(/C=N/NS(=O)(=O)c2ccc(C)c([N+](=O)[O-])c2)ccc1O` it was “inactive”; in that of `O=C(O)c1ccccc1NS(=O)(=O)c1ccc(N/N=C/c2ccc(O)c(O)c2)c([N+](=O)[O-])c1`, “inactive”.

For `C[C@]12CC[C@H]3C(=CCc4cc(O)ccc43)[C@@H]1CCC2=O`, the call was inactive. In the case of `CC1CCC/C(=C\c2ccc(O)cc2)C1=O` (stereo unspecified) it was “inactive”; in that of `CN(C)c1ccc(/C=C2/NC(=O)NC2=O)cc1`, “inactive”; in that of `O=C1NC(=S)NC1=Cc1ccc(O)cc1`, “inactive”. In the case of `CCOc1ccccc1NC(=O)C(NCC1(N2CCCCC2)CCCCC1)c1ccccc1` (stereo unspecified) it was “inactive”. In the case of `O=C(Nc1cc(Br)c(O)c(Br)c1)c1cccc(NC(=O)c2ccco2)c1` it was “inactive”. Consider `O=C(NC(=S)Nc1cccc2c(O)cccc12)c1ccco1`, for which the compound was called inactive. As for `Brc1csc(C=Nc2ccc3c(c2)OCCOCCOCCOCCO3)c1`, the call was inactive.

On to `CCN(CC)c1ccc(/C=N/NC(=O)OC)c(O)c1`, for which the result was inactive. As for `Cc1ccccc1C(=O)Nc1ccc(N2CCCC2)cc1`, the compound was classed as inactive. To `COC(=O)c1ccc(NC(=S)Nc2ccc(O)cc2)cc1` belongs “inactive”; to `COC(=O)c1ccc(CNC(=O)COC(=O)/C=C/c2ccc(O)c(OC)c2)cc1`, “inactive”; to `COc1ccc(C(=O)/C=C/c2ccc(O)cc2)cc1`, “inactive”. In the case of `COCCCNC(=S)N1CCN(Cc2ccc3c(c2)OCO3)CC1` it was “inactive”. To `O=C(CC(c1ccccc1)c1ccccc1)Nc1ccc(O)cc1` belongs “inactive”; to `CCOC(=O)C1CCCN(C2=NC(=O)/C(=C/c3ccc(O)c(OCC)c3)S2)C1` (stereo unspecified), “inactive”. `CCN(CC)S(=O)(=O)c1cccc(-c2n[nH]c(=S)n2/N=C/c2ccc(OC(F)F)cc2)c1`: the compound was called inactive. To `Nc1ccc(N2CCCC2)c(S(=O)(=O)Nc2cccc(C(F)(F)F)c2)c1` belongs “inactive”; to `COc1ccc2c(c1)-c1nc(/N=C/c3c(O)ccc4ccccc34)sc1CC2`, “inactive”.
